The values that follow come from PubChem BioAssay (NCATS).

Molecules are shown by their SMILES. Where “and” joins values, the source holds several entries; their conditions need not be identical. Equal entries are not always repeated. Results filed as inconclusive are left out. Unmarked numbers belong to inactive results. Calls of active or inactive are those of the source. The call rests on the fitted dose curve; in most records, active means well fitted curve in the direction sought with a large enough effect; inconclusive means small, poorly fitted or top-dose-only effect, or another doubt; inactive means no such curve, though single readings can be large; an effect the other way counts as inactive or inconclusive.

Test [1] in a line: Viability qHTS for spleen associated tyrosine kinase inhibitor (SYKi) naive MV4-11 cells (AID 1963823). Further: nearly all actives have a fitted effect of over 40% in size. Further: potency means the concentration at half of the fitted maximal effect. The gist of the method:
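Seeding of 500 SYKi-naive MV4-11 cells per well onto pre-dispensed compounds preceded a 72 hr incubation at 37 C. Luminescent CellTiter-Glo signal, read after 10 min at room temperature, reflected viable cells.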
(In general: Quantitative high-throughput screening tests each substance at several concentrations.)

The nature of test [2]: Viability qHTS for spleen associated tyrosine kinase inhibitor (SYKi) drug resistant MV4-11 cells (AID 1963824). Further: nearly all actives have a fitted effect of over 35% in size. Further: potency means the concentration at half of the fitted maximal effect. The gist of the method: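 SYK-inhibitor-resistant MV4-11 AML cells were seeded at 500 per well onto compound and cultured 72 hours (37 °C, 5% CO2). CellTiter-Glo was then added, and after 10 min at room temperature, luminescence gave viability.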
The nature of test [3]: Quantitative highthroughput screen to assess conditional lethalithy of SEM cells grown in RPMI1640 with dialyzed fetal bovine serum (RPMI+ds) (AID 1963884). Further: nearly all actives have a fitted effect of over 35% in size. Further: potency means the concentration at half of the fitted maximal effect.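 On Viability: series mostly up to about 46 µM; 100% = DMSO control wells and 0% = empty wells without cells.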 The gist of the method: (§1)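 Each medium arm—HPLM with 10% dialyzed FBS, or RPMI1640 with 5 mM glucose and 10% untreated or dialyzed FBS—was screened against an 11-point, 3-fold compound titration for 48 h at 37 °C, with CellTiter-Glo luminescence as endpoint.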

A short description of test [4]: Cellular viability qHTS for adrenocortical cancer (ACC) cell line NCI-H295R (AID 1963990). Further: nearly all actives have a fitted effect of over 60% in size. Further: potency means the concentration at half of the fitted maximal effect. The method in brief:
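Readout: CellTiter-Glo luminescence, 20 min RT. Exposure: 48 h, 37C/5% CO2. Cells: NCI-H295R, ITS-DMEM serum-free. Range: up to 46 uM. Analysis: 4PL fit, IC50 plus efficacy.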

A short description of test [5]: Quantitative highthroughput screen to assess conditional lethalithy of P12 Ichikawa cells grown in RPMI1640 with dialyzed fetal bovine serum (RPMI+ds) (AID 1963880). Further: potency means the concentration at half of the fitted maximal effect; nearly all actives have a fitted effect of over 35% in size. The conditions noted are these: Potency: P12-Ichikawa viability. The gist of the method: as §1
The nature of test [6]: Quantitative highthroughput screen to assess conditional lethalithy of SEM cells grown in Human Plasma-Like Medium with dialyzed fetal bovine serum (HPLM+ds) (AID 1963882). Further: nearly all actives have a fitted effect of over 35% in size. Further: potency means the concentration at half of the fitted maximal effect. On Viability: series mostly up to about 46 µM. The method in brief: as §1
Test [7] in a line: Cellular viability qHTS for adrenocortical cancer (ACC) cell line SW-13 (AID 1963989). Further: nearly all actives have a fitted effect of over 65% in size. Further: potency means the concentration at half of the fitted maximal effect.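 On activity (max response): cells grown in serum-free medium with ITS supplement; on the % scale 0 is the no-effect control and ±100 the full control effect.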 The settings on record: SW-13 ACC cells viability, CellTiter-Glo, 48 h; activity (max response): active compounds read low. The gist of the method: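 Compound titrations (up to 46 uM final, in DMSO) were applied to SW-13 cells for 48 h at 37C/5% CO2. Reading used CellTiter-Glo after 20 min at room temperature; fitted curves yielded IC50 and efficacy.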

The nature of test [8]: Quantitative highthroughput screen to assess conditional lethalithy of NOMO1 cells grown in RPMI1640 with dialyzed fetal bovine serum (RPMI+ds) (AID 1963877). Further: nearly all actives have a fitted effect of over 30% in size. Further: potency means the concentration at half of the fitted maximal effect.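 On Viability: series mostly up to about 46 µM; 100% = DMSO control wells and 0% = empty wells.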 The method in brief:
as §1

Test [9] can be described thus: Quantitative highthroughput screen to assess conditional lethalithy of NOMO1 cells grown in Human Plasma-Like Medium with dialyzed fetal bovine serum (HPLM+ds) (AID 1963878). Further: nearly all actives have a fitted effect of over 35% in size. Further: potency means the concentration at half of the fitted maximal effect.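 On Viability: 100% = DMSO wells and 0% = empty wells on each plate.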 The method in brief:
as §1

Test [10] is described as follows: Quantitative highthroughput screen to assess conditional lethalithy of SEM cells grown in RPMI1640 with unreated serum (RPMI+s) (AID 1963883). The gist of the method:
as §1

The nature of test [11]: Quantitative highthroughput screen to assess conditional lethalithy of P12 Ichikawa cells grown in Human Plasma-Like Medium with dialyzed fetal bovine serum (HPLM+ds) (AID 1963879). The settings on record: Potency: viability. The gist of the method:
as §1

As to `CC1=C(O)C(=O)C=C2C1=CC=C1[C@@]2(C)CC[C@@]2(C)[C@@H]3C[C@](C)(C(=O)O)CC[C@]3(C)CC[C@]12C`, the Potency in test [1] was 0.59 µM (active); in [2] it was 0.468 µM (active); in test [3], 1.87 µM (active); in test [4], 6.31 µM (active).

As to `COc1ccc(C(=O)c2c(C)n(CCN3CCOCC3)c3cc(I)ccc23)cc1`, the Potency in [1] is 13.2 µM (active); in test [2], 10.5 µM (active); in [5], 8.33 µM (active); in [6] it was 20.9 µM (active); in [7] it was 31.6 µM (active); in [4], 20 µM (active).

For `CC[C@@H](C(N)=O)N1CCCC1=O`, the Potency result in test [1], in [2], in test [8], in test [9] and in test [4] was “inactive” throughout. Besides, the activity (max response) in [7] is -2.57%.

Take `COC(=O)[C@@H](N)CCCN=C(N)N[N+](=O)[O-]`: the Potency result in test [1], in [2], in test [8], in test [9], in [6] and in test [10] was “inactive” throughout. The Potency result in test [3] and in [4] was “inactive” in each case. In addition, the activity (max response) in test [7] is 6.1%.

In the case of `CCNC(=O)C[C@@H]1N=C(c2ccc(Cl)cc2)c2cc(OC)ccc2-n2c(C)nnc21`, the Potency in [1] was 411 nM (active) and 417 nM (active); in test [2], 461 nM (active) and 417 nM (active); in test [8] it was 9.35 µM (active); in test [3] it was 1.05 µM (active). In addition, the activity (max response) in [7] was -15.2%. The Potency entry in [4] was “inactive”.

`O=c1cccc2n1CC1CNC[C@H]2C1`: the Potency result in test [1], in test [2], in [3] and in test [4] was “inactive” throughout. The activity (max response) in test [7] is -2.44%.

Take `CCC1(c2ccc(N)cc2)CCC(=O)NC1=O` (stereo not drawn): the Potency result in test [1], in test [2], in test [8], in [3] and in test [4] was “inactive” each time. The activity (max response) in test [7] was -1.13% and 5.11%.

Consider `O=C(N[C@@H](COc1ccc2[nH]c(=O)[nH]c2c1)c1ccccc1)c1cccn(Cc2ccc(F)c(F)c2)c1=O`, for which the Potency in test [1] is 11.6 µM (active); in test [2] it was 11.6 µM (active); in test [11], 5.26 µM (active).

On to `CC1(N2CCC(n3c([C@@H]4CCCNC4)nc4ccccc43)CC2)CCCCCCC1`, for which the Potency in test [1] was 6.51 µM (active); in test [2] it was 9.2 µM (active) and 7.42 µM (active); in test [8], 16.6 µM (active); in test [7], 28.2 µM (active); in [4], 17.8 µM (active). In test [3], the Potency result was “inactive”.

As to `C[C@]12CC[C@@H]3c4ccc(OC(=O)N(CCCl)CCCl)cc4CC[C@H]3[C@@H]1CC[C@@H]2OP(=O)(O)O`, the Potency result in test [1], in test [2] and in test [4] was “inactive” each time. In [9], the Potency is 18.7 µM (active). In addition, the activity (max response) in [7] was -13.4%.

In the case of `Clc1cccc(N2CCNCC2)c1`, the Potency result in test [1], in test [2] and in test [4] was “inactive” in each case. Moreover, the activity (max response) in test [7] was 2.07%.

Take `C1CN2CCC1CC2`: the Potency entry in [1], in [2] and in [4] was “inactive” in each case. In addition, the activity (max response) in test [7] was 2.77%.

For `CC1(C)C(=O)N(c2ccc(C#N)c(C(F)(F)F)c2)C(=S)N1Cc1ccc(-c2cn[nH]n2)cc1`, the Potency in test [1] was 16.6 µM (active); in test [2], 14.8 µM (active); in test [7], 25.1 µM (active).

For the compound `CC(C)=C[C@@H]1[C@@H](C(=O)OCc2coc(Cc3ccccc3)c2)C1(C)C`, the Potency entry in [1] and in test [2] was “inactive” throughout. Moreover, the activity (max response) in test [7] is -18.7%.

Regarding `CC(C)[C@]12O[C@H]1[C@@H]1O[C@]13[C@]1(O[C@H]1C[C@H]1C4=C(CC[C@@]13C)C(=O)OC4)[C@@H]2O`, the Potency is 0.0166 µM (active) in [1]; 9.2 nM (active) and 16.6 nM (active) in test [2]; 0.251 µM (active) in test [7]; 0.316 µM (active) in [4].

In the case of `CC1(C)CC(O)CC(C)(C)N1O`, the Potency result in test [1], in [2] and in test [4] was “inactive” throughout. For the same compound, the activity (max response) in [7] is -2.2%.

For the compound `CN1CCC(O)(c2ccc(F)cc2)C(C(=O)c2ccc(F)cc2)C1` (stereo not drawn), the Potency entry in test [1], in [2] and in test [4] was “inactive” each time. Also, the activity (max response) in test [7] is 0.424%.

Consider `CC1NCCOC1c1ccccc1` (stereo not drawn), for which the Potency entry in [1], in [2] and in test [4] was “inactive” in each case. Further, the activity (max response) in [7] was -0.553%.

With `OC(O)C(Cl)(Cl)Cl`, the Potency entry in [1], in test [2] and in [4] was “inactive” each time. In test [7], the activity (max response) was 12.7%.

`COP(=O)(OC)C(O)C(Cl)(Cl)Cl` (stereo not drawn): the Potency result in test [1], in test [2] and in test [4] was “inactive” throughout. Also, the activity (max response) in test [7] is 6.64%.

In the case of `O=C1OC(c2ccc(O)c(S(=O)(=O)O)c2)(c2ccc(O)c(S(=O)(=O)O)c2)c2c(Br)c(Br)c(Br)c(Br)c21`, the Potency entry in [1], in [2] and in test [4] was “inactive” throughout. Moreover, in test [7], the activity (max response) was 4.14%.
